Laboratory results as given in PubChem BioAssay (NCATS).
Inconclusive results are not listed. Unmarked numbers belong to inactive results. Calls of active or inactive are those of the source. Calls come from the whole dose curve; as a rule, active = well fitted activation curve with a large enough effect in the main read-out, with a control signal flat (not every such curve was filed as active); inconclusive = small, poorly fitted or top-dose-only effect, or effect the other way, or a change in a side signal; inactive = flat fitted curve, though single readings scatter.

The compounds below were run against 3',5'-cyclic-AMP phosphodiesterase 4B (Homo sapiens) (UniProt Q07343) (assay: qHTS Assay for Inhibitors of PDE-IV (AID 607; note: % of control where 0% means no effect)). Details: HEK293 ACTOne CNG channel cells, membrane potential fluorescence; series mostly up to 22.9 µM; activation (PDE inhibition): at the top concentration.
3',5'-cyclic-AMP phosphodiesterase 4B (Homo sapiens), sequence (Q07343 whole entry, looked up): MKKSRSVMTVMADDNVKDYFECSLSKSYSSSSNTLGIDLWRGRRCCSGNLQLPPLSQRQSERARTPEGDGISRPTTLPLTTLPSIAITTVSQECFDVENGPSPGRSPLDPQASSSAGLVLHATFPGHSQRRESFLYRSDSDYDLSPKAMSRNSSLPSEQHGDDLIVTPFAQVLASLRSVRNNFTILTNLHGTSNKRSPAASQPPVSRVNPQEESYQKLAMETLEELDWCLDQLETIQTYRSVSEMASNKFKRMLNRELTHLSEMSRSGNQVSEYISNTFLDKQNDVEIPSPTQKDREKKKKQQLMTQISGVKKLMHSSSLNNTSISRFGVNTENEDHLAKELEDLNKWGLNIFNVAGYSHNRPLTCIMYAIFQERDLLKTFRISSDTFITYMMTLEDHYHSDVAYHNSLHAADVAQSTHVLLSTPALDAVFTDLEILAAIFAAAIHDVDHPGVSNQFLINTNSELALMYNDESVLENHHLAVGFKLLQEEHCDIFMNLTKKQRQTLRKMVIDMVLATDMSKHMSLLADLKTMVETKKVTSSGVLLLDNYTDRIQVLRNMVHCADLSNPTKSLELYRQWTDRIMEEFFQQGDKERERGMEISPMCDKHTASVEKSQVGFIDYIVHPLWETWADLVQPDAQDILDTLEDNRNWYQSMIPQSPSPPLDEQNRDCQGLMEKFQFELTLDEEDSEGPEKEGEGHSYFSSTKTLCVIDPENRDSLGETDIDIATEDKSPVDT
Method in brief: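 ACTOne HEK293 cells carry a modified cAMP-gated CNG channel and express endogenous PDE4; plated 1000 cells/well, compounds up to 22.9 uM final. Membrane-potential dye fluorescence (ex 535/em 590) was read; parental cells received 10 uM forskolin + 100 uM RO 20-1724.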

Row | SMILES | outcome | activation (PDE inhibition) [%]
1 | NC(=NCc1ccccc1)NC(=O)c1nc(Cl)c(N)nc1N | inactive | 
2 | Nc1nc(OCc2ccccc2)c2[nH]cnc2n1 |  | 10.4
3 | COc1cc(OC)c(C(=O)CCCN2CCCC2)c(OC)c1 |  | 18.6
4 | Oc1ccc(-c2nc(-c3ccc(F)cc3)c(-c3ccncc3)[nH]2)cc1 |  | -21.3
5 | CC1(C)C(=O)N(CCN2CCC(C(=O)c3ccc(F)cc3)CC2)c2ccccc21 |  | 24.1
6 | CCOc1cc(CC(=O)N[C@@H](CC(C)C)c2ccccc2N2CCCCC2)ccc1C(=O)O |  | 18.4
7 | Cc1cc2cc3c(C)cc(=O)oc3c(C)c2o1 |  | 11.7
8 | C[C@H](Cc1ccc(O)c(O)c1)[C@@H](C)Cc1ccc(O)c(O)c1 |  | -12.1
9 | CCCCN(CCCC)CCC(O)c1cc2c(Cl)cc(Cl)cc2c2cc(C(F)(F)F)ccc12 (stereo not given) |  | 17.8
10 | O=c1c(O)c(-c2cc(O)c(O)c(O)c2)oc2cc(O)cc(O)c12 | inactive | 
11 | CN1C(C(=O)Nc2ccccn2)=C(O)c2sccc2S1(=O)=O |  | 5.82
12 | Cc1cc(C2CCCCC2)n(O)c(=O)c1 |  | 19.6
13 | COc1ccccc1N1CCN(CCN(C(=O)C2CCCCC2)c2ccccn2)CC1 |  | -1.56
14 | CC1(C)NC(=O)N(c2ccc([N+](=O)[O-])c(C(F)(F)F)c2)C1=O | inactive | 
15 | O=c1ccc2ccc(O)c(O)c2o1 |  | -13.9
16 | NNc1nncc2ccccc12 | inactive | 
17 | NCCCCNCCCN | inactive | 
18 | O=C(O)c1cccnc1Nc1cccc(C(F)(F)F)c1 |  | 21.7
19 | Cc1c(OCC(F)(F)F)ccnc1CS(=O)c1nc2ccccc2[nH]1 (stereo not given) | inactive | 
20 | O=C(CCc1ccc(O)cc1)c1c(O)cc(O)cc1O | inactive | 
